The panel holds about 83,000 compounds, 20% with a hit somewhere; the sample as a whole holds those more often.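 Activity criterion: percent growth below 10, measured after cells in 96-well plates were exposed to a single compound concentration for 48 hours.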 The source made the active and inactive calls.

The subject of the test is MDA-MB-468 breast. As to the kind of experiment: NCI-60 one-dose screen, 48 h (100 = growth as untreated, 0 = no growth, -100 = all killed). Particulars: 10 µM unless noted.
Take `C=C(C)[C@@H]1CC[C@]2(C(=O)NCCNCCNC(=O)OC(C)(C)C)CC[C@]3(C)[C@H](CC[C@@H]4[C@@]5(C)CCC(=O)C(C)(C)[C@@H]5CC[C@]43C)[C@@H]12`: the growth was 53.5% [100 µM] (inactive).
As for `C=C1C(=O)O[C@H]2[C@H]1CC/C(COC(=O)CCCCCCC(=O)OC/C1=C/CC[C@@]3(C)O[C@H]3[C@H]3OC(=O)C(=C)[C@@H]3CC1)=C\CC[C@@]1(C)O[C@@H]21`, the figure is -23.9% (active); as for `COc1cc2c(cc1-c1c(C)noc1C)ncc1nc(-c3ccccn3)n([C@H](C)COC(F)F)c12`, 46.5% (inactive).
As for `N#Cc1c(-c2ccccc2)nc(SCC2CO2)nc1N1CCOCC1` (centres undefined), the growth is 55.9% (inactive).
As for `COC1=CC(c2ccc[nH]2)=N/C1=C\c1[nH]c(C)c(C(=O)CCCCC(=O)NCc2ccccc2)c1C`, the figure is 4.21% (active); as for `COc1ccc(-c2c3c(cn2Cc2cccc(OC)c2)-c2oncc2CCC3)cc1`, 88.7% (inactive); as for `COc1cc(C2C=C(c3ccc(Cl)c(Cl)c3)N=C3SC(C)=CN32)cc(OC)c1OC` (centres undefined), 62.5% (inactive).
For the compound `COc1ccc(-c2cc(-c3cccnc3)nc3sc4c(Cl)nnnc4c23)cc1OC`, the growth was 80.1% (inactive).
As for `CN1CCN(CCCOc2ccc3nc(Nc4ccc(Cl)c(C(F)(F)F)c4)ccc3c2)CC1`, the growth is 69.5% (inactive).
Regarding `C/C(CC1(O)C(=O)Nc2ccccc21)=N\O` (centres undefined), the growth was 92% (inactive).
For `COc1ccc(/C=C/C(=O)c2cc3c(N)c(C(=O)Nc4ccc(OC)cc4)sc3nc2C)cc1`, the growth was 11.6% (inactive).
The same measure for `O=C1C2CC3C(CC2C(=O)[N]1[Sn]([c]1ccccc1)([c]1ccccc1)[c]1ccccc1)C1(Cl)C(Cl)=C(Cl)C3(Cl)C1(Cl)Cl` (centres undefined): -83.1% (active).
The same measure for `COc1ccc(NC(=O)c2nc(-c3cc(OC)c(OC)c(OC)c3)n(-c3cccc4ccccc34)n2)cc1OC`: 46.4% (inactive); for `CCN(CC)CCn1c2ccc(O)cc2c2sc3cc(O)ccc3c(=O)c21`: 47.8% (inactive); for `CCOC(=O)C1=C(C)NC(SCc2nnc(-c3ccc(Cl)cc3)o2)=NC1c1ccc(Cl)cc1` (centres undefined): 48.9% (inactive).
As for `O=[N+]([O-])c1ccc(NS(=O)(=O)c2ccc(Cl)c(Cl)c2)cc1`, the figure is 64.6% (inactive); as for `CSc1nc2ccc(C)cc2cc1/C=N/O`, 101% (inactive); as for `COc1ccc(CNCCCN2C(=O)c3ccc4c5c(ccc(c35)C2=O)C(=O)N(CCCNCc2ccc(OC)c(OC)c2OC)C4=O)c(OC)c1OC`, -94.8% (active).
`COc1ccc2cc(-c3ccc(NC(C)=O)c(=O)o3)ccc2c1`: the growth is 106% (inactive).
For `Cc1cc(=O)n(-c2ccc(F)cc2)[nH]1`, the growth was 113% (inactive).
As for `CC(C)c1ccc(NC(=O)Nc2ccc(NC(=O)c3ccccc3N)cc2)cc1`, the figure is 81.4% (inactive).
As for `COc1cnc2c(c1)C(=O)c1c-2n(CCCN2CCCC2)c(=O)c2cc(F)ccc12`, the growth is -29.5% (active).
The same measure for `CCCCCCCCCCCCCCCC(=O)OC[C@@]1(O)C[C@@]23CC[C@@H]4C(C)(C)CCC[C@@]4(C)[C@@H]2CC[C@H]1C3`: 103% (inactive); for `O=C(Nc1nc(-c2ccccc2)cc(-c2ccc(Cl)cc2)n1)c1ccncc1`: 106% (inactive).
The same measure for `Cc1ccc(Oc2nc3ccccc3cc2-c2nnc(Cn3c(COc4ccccc4)nc4ccccc43)o2)cc1`: 92.1% (inactive); for `C#C[C@@]1(O)[C@@H](CO)O[C@@H](n2cc(F)c3c(N)ncnc32)[C@@H]1O`: -46.2% (active).
In the case of `CC(C)c1ccc2c(c1)CCC1C2CCCC1(C)NCc1ccccc1` (centres undefined), the growth was -44.5% (active).
As for `COc1cc(/C=C/C(=O)c2ccc(O)c(CN3CCN(c4cc5c(cc4F)c(=O)c(C(=O)O)cn5C4CC4)CC3)c2)cc(OC)c1OC`, the figure is 6.61% (active); as for `CC(=O)Nc1ccc2oc(=O)ccc2c1`, 83% (inactive); as for `O=c1oc2ccc(Br)cc2c(=O)n1-c1ccc(Cl)cc1F`, -1.24% (active).
As for `COc1cccc(N2CCN(c3ncnc4c3[nH]c3ccc(F)cc34)C[C@@H]2C)c1`, the figure is -12.5% (active); as for `CN(C)c1ccc(Nc2cc(-c3cccc(OC(F)(F)F)c3)nc3ccc(N4CCCC4)cc23)cc1`, -48.1% (active).
With `COc1ccc2nc3cc(Cl)ccc3c(N3CCN(c4ccnc(Nc5ccc(F)cc5)n4)CC3)c2c1`, the growth was 63.8% (inactive).
With `COC1=CC(c2ccc[nH]2)=N/C1=C\c1[nH]c(C)c(C(=O)OCc2ccccc2)c1C`, the growth is -83.2% (active).

The values are drawn from PubChem BioAssay (NCI).
